Laboratory results as given in publication PMC11062922 (Nature Chemical Biology, 2023).
Where two headings read alike, the source gives them in different places.

Key:
Parameters in all cases: species or system human, MV4-11 + K-562 + COLO205 + SK-N-BE2 + OVCAR-8
ABL1 = details: read-out: apparent Kd, n = 1
ABL2 = details: read-out: apparent Kd, n = 1
AURKB = details: read-out: apparent Kd, n = 1
BTK = details: read-out: apparent Kd, n = 1
EPHB1 = details: read-out: apparent Kd, n = 1
LCK = details: read-out: apparent Kd, n = 1
MAP3K11 = details: read-out: apparent Kd, n = 1
NUAK2 = details: read-out: apparent Kd, n = 1
PTK6 = details: read-out: apparent Kd, n = 1
RPS6KA3 = details: read-out: apparent Kd, n = 1
CIT = details: read-out: apparent Kd, n = 1
PKN2 = details: read-out: apparent Kd, n = 1
MAPK14 = details: read-out: apparent Kd, n = 1
ACVR1B = details: read-out: apparent Kd, n = 1
RPS6KB1 = details: read-out: apparent Kd, n = 1
PAK6 = details: read-out: apparent Kd, n = 1
CDC42BPB = details: read-out: apparent Kd; compound concentrations: 100 nM and 1000 nM (sheet 'Samples'), CATDS: 4.0403129227197304E-3; n = 1
PIK3CD = details: read-out: apparent Kd; compound concentrations: 100 nM and 1000 nM (sheet 'Samples'), CATDS: 4.6666042012861897E-2; n = 1
PRKCA = details: read-out: apparent Kd; compound concentrations: 100 nM and 1000 nM (sheet 'Samples'), CATDS: 3.58231732022705E-3; n = 1
TTK = details: read-out: apparent Kd; compound concentrations: 100 nM and 1000 nM (sheet 'Samples'), CATDS: 3.8760622756019202E-3; n = 1
[1] = compound concentrations:100 nM and 1000 nM (sheet 'Samples')

`O=C1N=C(NCCc2ccc(Cl)cc2)S/C1=C\c1ccc2ncccc2c1` [RO4498479-000] showed a potency estimated from few doses (ABL1; compound concentrations: 100 nM and 1000 nM (sheet 'Samples'), CATDS: 1.01576334348417E-2) of 536 nM, a potency estimated from few doses (ABL2; compound concentrations: 100 nM and 1000 nM (sheet 'Samples'), CATDS: 1.7069961948359198E-2) of 201 nM and a potency estimated from few doses (AURKB; compound concentrations: 100 nM and 1000 nM (sheet 'Samples'), CATDS: 7.59982177866047E-3) of 1200 nM. For the same compound, the potency estimated from few doses (BTK; compound concentrations: 100 nM and 1000 nM (sheet 'Samples'), CATDS: 1.35831068182147E-2) was 297 nM, the potency estimated from few doses (EPHB1; compound concentrations: 100 nM and 1000 nM (sheet 'Samples'), CATDS: 1.3764533210370701E-2) was 290 nM and the potency estimated from few doses (LCK; compound concentrations: 100 nM and 1000 nM (sheet 'Samples'), CATDS: 1.3202335772702E-2) was 313 nM. For the same compound, the potency estimated from few doses (MAP3K11; compound concentrations: 100 nM and 1000 nM (sheet 'Samples'), CATDS: 8.9469693791647507E-3) was 733 nM, the potency estimated from few doses (NUAK2; compound concentrations: 100 nM and 1000 nM (sheet 'Samples'), CATDS: 7.8006037154547897E-3) was 1100 nM and the potency estimated from few doses (PTK6; compound concentrations: 100 nM and 1000 nM (sheet 'Samples'), CATDS: 1.2314432114231401E-2) was 357 nM. It also gave a potency estimated from few doses (RPS6KA3; compound concentrations: 100 nM and 1000 nM (sheet 'Samples'), CATDS: 7.9720572811278097E-3) of 1020 nM.

`CCn1c(-c2nonc2N)nc2c(C#CC(C)(C)O)nc(OCCN)cc21.CCn1c(-c2nonc2N)nc2c(C#CC(C)(C)O)nc(OCCN)cc21.Cl.Cl` [GSK902056A] showed a potency estimated from few doses (CIT; [1]) of 1340 nM and a potency estimated from few doses (PKN2; [1]) of 581 nM.

`Cl.NCc1ccc(-c2nc(-c3ccc(Cl)c(O)c3)c(-c3ccncc3)[nH]2)cc1` [SB-476429-A] was tested, and the potency estimated from few doses (MAPK14; [1]) was 113 nM.

`CCn1c(-c2nonc2N)nc2c(-c3ccccc3)ncc(OCCCN)c21.CCn1c(-c2nonc2N)nc2c(-c3ccccc3)ncc(OCCCN)c21.O=C(O)C(F)(F)F.O=C(O)C(F)(F)F` [GSK260205A] showed a potency estimated from few doses (ACVR1B; compound concentrations: 100 nM and 1000 nM (sheet 'Samples'), CATDS: 3.5352360337843801E-2) of 755 nM, a potency estimated from few doses (CIT; compound concentrations: 100 nM and 1000 nM (sheet 'Samples'), CATDS: 2.8413357389646399E-2) of 1630 nM and a potency estimated from few doses (MAPK14; compound concentrations: 100 nM and 1000 nM (sheet 'Samples'), CATDS: 4.1756268177550598E-2) of 478 nM.

For `CCOc1nccc2c1nc(-c1nonc1N)n2CC` [SB-737198], the potency estimated from few doses (PKN2; compound concentrations: 100 nM and 1000 nM (sheet 'Samples'), CATDS: 0.50424526517456403) was 231 nM and the potency estimated from few doses (RPS6KB1; compound concentrations: 100 nM and 1000 nM (sheet 'Samples'), CATDS: 0.20646016989107699) was 1320 nM.

Compound `COc1cccc2c(-c3ccncc3)c(-c3ccc(F)cc3)nn12` [GW468513X] has a potency estimated from few doses (ACVR1B; compound concentrations: 100 nM and 1000 nM (sheet 'Samples'), CATDS: 0.110012792882782) of 83.3 nM, a potency estimated from few doses (CIT; compound concentrations: 100 nM and 1000 nM (sheet 'Samples'), CATDS: 4.9718513038834899E-2) of 539 nM and a potency estimated from few doses (MAPK14; compound concentrations: 100 nM and 1000 nM (sheet 'Samples'), CATDS: 0.16592681304069401) of 42.8 nM.

`Cl.Cl.NCC(C(=O)Nc1cc(Br)c(-c2ccnc3[nH]ccc23)s1)c1ccccc1.NCC(C(=O)Nc1cc(Br)c(-c2ccnc3[nH]ccc23)s1)c1ccccc1` (stereo not drawn) [GSK1269851A] gave a potency estimated from few doses (ABL1; [1]) of 1040 nM, a potency estimated from few doses (ABL2; [1]) of 433 nM and a potency estimated from few doses (BTK; [1]) of 638 nM. For the same compound, the potency estimated from few doses (EPHB1; [1]) was 331 nM, the potency estimated from few doses (LCK; [1]) was 519 nM and the potency estimated from few doses (MAP3K11; [1]) was 2030 nM. The potency estimated from few doses (PAK6; [1]) was 710 nM, the potency estimated from few doses (PTK6; [1]) was 1450 nM and the potency estimated from few doses (RPS6KA3; [1]) was 1840 nM.

With `CCn1c(-c2nonc2N)nc2c(C#CC(C)(C)O)nc(OC[C@@H](N)c3ccccc3)cc21` [GSK938890A] the potency estimated from few doses (PAK6; compound concentrations: 100 nM and 1000 nM (sheet 'Samples'), CATDS: 9.3701498593083701E-2) was 129 nM.

`CN1C[C@@H]2Cn3c(c(C4=C(c5cn(C)c6ccccc56)C(=O)NC4=O)c4ccccc43)C[C@H]2C1.Cl` [RO0320234-001] was tested, and the potency estimated from few doses (ABL1; [1]) was 93.7 nM, the potency estimated from few doses (ABL2; [1]) was 5.56 nM and the potency estimated from few doses (AURKB; [1]) was 444 nM. The potency estimated from few doses (BTK; [1]) was 86.7 nM, the potency estimated from few doses (EPHB1; [1]) was 10.4 nM and the potency estimated from few doses (LCK; [1]) was 134 nM. It also gave a potency estimated from few doses (NUAK2; [1]) of 843 nM, a potency estimated from few doses (PAK6; [1]) of 111 nM and a potency estimated from few doses (PTK6; [1]) of 970 nM. For the same compound, the potency estimated from few doses (RPS6KA3; [1]) was 2100 nM and the potency estimated from few doses (RPS6KB1; [1]) was 86.4 nM.

`Cn1ncc2c(N)ncnc21` [SKF-18267] was tested, and the potency estimated from few doses (ABL1; compound concentrations: 100 nM and 1000 nM (sheet 'Samples'), CATDS: 4.5890401321851898E-3) was 972 nM, the potency estimated from few doses (ABL2; compound concentrations: 100 nM and 1000 nM (sheet 'Samples'), CATDS: 5.0197498438992799E-3) was 808 nM and the potency estimated from few doses (ACVR1B; compound concentrations: 100 nM and 1000 nM (sheet 'Samples'), CATDS: 5.9618595467290699E-3) was 587 nM. It also gave a potency estimated from few doses (AURKB; compound concentrations: 100 nM and 1000 nM (sheet 'Samples'), CATDS: 5.1927798123429401E-3) of 756 nM, a potency estimated from few doses (BTK; compound concentrations: 100 nM and 1000 nM (sheet 'Samples'), CATDS: 5.3280284172791698E-3) of 720 nM and a potency estimated from few doses (CDC42BPB) of 1300 nM. The potency estimated from few doses (CIT; compound concentrations: 100 nM and 1000 nM (sheet 'Samples'), CATDS: 4.0396253783402704E-3) was 1300 nM, the potency estimated from few doses (EPHB1; compound concentrations: 100 nM and 1000 nM (sheet 'Samples'), CATDS: 5.0582838235080502E-3) was 796 nM and the potency estimated from few doses (MAP3K11; compound concentrations: 100 nM and 1000 nM (sheet 'Samples'), CATDS: 4.0610212954189503E-3) was 1290 nM. It also gave a potency estimated from few doses (MAPK14; compound concentrations: 100 nM and 1000 nM (sheet 'Samples'), CATDS: 5.3577076045461004E-3) of 712 nM, a potency estimated from few doses (PIK3CD) of 40.8 nM and a potency estimated from few doses (PKN2; compound concentrations: 100 nM and 1000 nM (sheet 'Samples'), CATDS: 4.0047157593236004E-3) of 1330 nM. The potency estimated from few doses (PRKCA) was 1810 nM, the potency estimated from few doses (PTK6; compound concentrations: 100 nM and 1000 nM (sheet 'Samples'), CATDS: 4.9971490936353098E-3) was 815 nM and the potency estimated from few doses (RPS6KA3; compound concentrations: 100 nM and 1000 nM (sheet 'Samples'), CATDS: 4.3523145160936898E-3) was 1090 nM. It also gave a potency estimated from few doses (RPS6KB1; compound concentrations: 100 nM and 1000 nM (sheet 'Samples'), CATDS: 4.5805386510862304E-3) of 976 nM and a potency estimated from few doses (TTK) of 1450 nM.

`Cl.ON=C1CCc2cc(-c3nc(C4CCNCC4)[nH]c3-c3ccncc3)ccc21` [SB-614067-R] gave a potency estimated from few doses (ACVR1B; [1]) of 846 nM and a potency estimated from few doses (MAPK14; [1]) of 1160 nM.

`Cc1ccc(Nc2ccnc(Nc3ccc4c(c3)CS(=O)(=O)C4)n2)cc1O.Cl` [GW579362A] showed a potency estimated from few doses (ABL1; compound concentrations: 100 nM and 1000 nM (sheet 'Samples'), CATDS: 2.9223994432995299E-2) of 1330 nM, a potency estimated from few doses (ABL2; compound concentrations: 100 nM and 1000 nM (sheet 'Samples'), CATDS: 4.4791805431594098E-2) of 448 nM and a potency estimated from few doses (MAP3K11; compound concentrations: 100 nM and 1000 nM (sheet 'Samples'), CATDS: 2.6959638591647499E-2) of 1770 nM. It also gave a potency estimated from few doses (MAPK14; compound concentrations: 100 nM and 1000 nM (sheet 'Samples'), CATDS: 2.9505107428945899E-2) of 1290 nM and a potency estimated from few doses (PTK6; compound concentrations: 100 nM and 1000 nM (sheet 'Samples'), CATDS: 3.01604654859133E-2) of 1200 nM.

Compound `CCOC(=O)N1CCC(n2cnc(-c3ccc(F)cc3)c2-c2ccnc(N)n2)CC1` [SB-219952] has a potency estimated from few doses (ABL1; compound concentrations: 100 nM and 1000 nM (sheet 'Samples'), CATDS: 8.9388068544210691E-3) of 1180 nM, a potency estimated from few doses (ABL2; compound concentrations: 100 nM and 1000 nM (sheet 'Samples'), CATDS: 1.2118968768927599E-2) of 552 nM and a potency estimated from few doses (BTK; compound concentrations: 100 nM and 1000 nM (sheet 'Samples'), CATDS: 1.0743585683712699E-2) of 726 nM. The potency estimated from few doses (EPHB1; compound concentrations: 100 nM and 1000 nM (sheet 'Samples'), CATDS: 1.10661154917942E-2) was 677 nM, the potency estimated from few doses (LCK; compound concentrations: 100 nM and 1000 nM (sheet 'Samples'), CATDS: 1.05022707080212E-2) was 767 nM and the potency estimated from few doses (MAP3K11; compound concentrations: 100 nM and 1000 nM (sheet 'Samples'), CATDS: 1.0131438391308501E-2) was 838 nM. For the same compound, the potency estimated from few doses (MAPK14; compound concentrations: 100 nM and 1000 nM (sheet 'Samples'), CATDS: 3.3048485919856201E-2) was 97.1 nM, the potency estimated from few doses (PTK6; compound concentrations: 100 nM and 1000 nM (sheet 'Samples'), CATDS: 1.0027639490301001E-2) was 861 nM and the potency estimated from few doses (RPS6KA3; compound concentrations: 100 nM and 1000 nM (sheet 'Samples'), CATDS: 7.9232054284878294E-3) was 1760 nM.
